# Reference: PubChem BioAssay AID504834 (National Center for Advancing Translational Sciences (NCATS), 2011)
# Screen size: about 320,000 compounds; about 22,000 (6.9%) were called active. About 27% were inconclusive and are not listed. This is one part of a sample in which actives are shown more often than they occur. A number with no mark means an inactive call. Calls come from the whole dose curve; as a rule, active = well fitted inhibition curve with a large enough effect; inconclusive = small, poorly fitted or top-dose-only effect, or another doubt; inactive = no such curve, though single readings can be large or run the other way.
# Assay: Primary qHTS for delayed death inhibitors of the malarial parasite plastid, 96 hour incubation
# Details: P. falciparum luciferase reporter growth; series mostly up to 28.7 µM; activity change, negative = inhibition: at the top concentration
# Outline: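 Erythrocytes infected with luciferase-expressing P. falciparum were dispensed at 2% hematocrit and 0.05% parasitemia (final), then incubated with compounds 96 hours at 37 C in 5% CO2. Luminescence after detection reagent addition reported growth.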
# % is set by controls: 0 for no effect and ±100 for the full control effect; potency is the fitted concentration of half-maximal effect.
Structure (SMILES),"activity change, negative = inhibition",Potency
COc1ccccc1CNC(=O)CN1CCC(n2cnc3cc(F)ccc32)CC1,45.9%,–
Cn1cnc([N+](=O)[O-])c1Sc1ccccc1,–,11.7 µM (active)
Cc1nc(C)c(C(=O)N(c2ccc(C)c(C)c2)C(C(=O)NCc2ccco2)c2ccccc2)s1 (stereo unspecified),–,10.4 µM (active)
O=C(c1ccc2c(c1)OCCO2)C1CCN(S(=O)(=O)c2cccc(F)c2)CC1,-2.68%,–
NS(=O)(=O)c1cccc(NC(=O)CC23CC4CC(CC(Br)(C4)C2)C3)c1,23.8%,–
c1ccc(C2CNCc3c2ccc2ccccc32)cc1 (stereo unspecified),–,9.28 µM (active)
CNS(=O)(=O)c1cccc(C(=O)NCC2CCCCC2)c1,17.8%,–
O=C(CCN1C(=O)C2CCCCC2C1=O)Nc1ccc(OC(F)F)cc1 (stereo unspecified),5.43%,–
COc1ccc(C2C(C#N)=C(N)N(c3ncn[nH]3)C3=C2C(=O)CCC3)cc1 (stereo unspecified),0%,–
COC(=O)C1=C(c2cccc(OCc3ccccc3)c2)C[C@@H]2CC[C@H]1N2C(=O)NNCc1ccccc1,–,10.4 µM (active)
CN(Cc1ccc(F)cc1)C(=O)COc1ccc2ccccc2c1,20.5%,–
FC(F)(F)c1cccc(Cc2noc(CN3CCC(N4CCCCC4)CC3)n2)c1,11.2%,–
O=C(NCc1ccco1)C(c1ccncc1)N(C(=O)Cn1nnc2ccccc21)c1ccccc1 (stereo unspecified),-0.183%,–
Cc1cnc(NC(=O)c2ccc(Cl)nc2)s1,-12.9%,–
O=C(CCC1CCCN(C(=O)Cc2ccc(F)cc2)C1)N1CCN(c2ccccn2)CC1 (stereo unspecified),-10.4%,–
CC1=CC(C)(C)NC(=S)N1NC(=O)c1ccccc1Cl,18.6%,–
COc1ccccc1CNS(=O)(=O)c1cc2c3c(c1)CCC(=O)N3CCC2,-19.2%,–
Cn1cccc1C(=O)NNC(=O)COc1ccc(Br)cc1,25.8%,–
Cc1cc(=O)[nH]c(N/N=C/c2ccc3c(c2)OCCO3)n1,78.7%,–
Cc1cc(Cl)nc(NC(=O)Nc2cccc(Cl)c2)n1,26.6%,–
Cc1cc(C(=O)NNC(=O)c2ccccc2O)c(C)o1,57.1%,–
COc1ccc(OCC(=O)NNC(=O)c2ccc(-c3ccccc3)cc2)cc1,-17.4%,–

Structure (SMILES),"activity change, negative = inhibition",Potency
c1ccc(-c2ccc(OCCN3CCOCC3)cc2)cc1,-12.9%,–
CC1CCN(C(=O)c2ccc(S(=O)(=O)Cc3cc(F)ccc3F)c([N+](=O)[O-])c2)CC1,–,10.4 µM (active)
Cc1ccc(C(=O)N/C(=C\c2cn(S(=O)(=O)N(C)C)c3ccccc23)C(=O)N2CCCC2)cc1,0%,–
CCOc1ccc(NC(=O)c2ccc(NC(=O)C3CCCO3)cc2)cc1 (stereo unspecified),-3.52%,–
CN(C)P(=S)(Nc1ccccc1)C(Cl)(Cl)Cl (stereo unspecified),–,8.28 µM (active)
O=C(CNCc1cccs1)Nc1cc(S(=O)(=O)N2CCCC2)ccc1Cl,-2.83%,–
COc1cc(C2NC(=O)NC(c3ccccc3)=C2C(C)=O)c(Br)cc1OCC(N)=O (stereo unspecified),10.2%,–
Cc1ccc(NC(=O)COc2ccc(/C=N\NC(=O)c3cccnc3)cc2)cc1C,-17.2%,–
O=C(CSc1nnc2n1CCCN2)c1ccccc1,78.5%,–
O=C(O)C1CC=CCC1C(=O)Nc1ccccc1C(=O)N1CCN(c2ccccc2)CC1 (stereo unspecified),-3.07%,–
Cc1ccccc1C(=O)Nc1ccccc1NC(=O)c1ccccc1C,433%,–
COc1ccc(S(=O)(=O)NC(C)C(=O)NCc2ccncc2)cc1Cl (stereo unspecified),-22.5%,–
O=[N+]([O-])c1cccc(S(=O)(=O)N2CCCCCC2)c1,10.5%,–
CCOc1ccc(C(CC(=O)O)NC(=O)COc2ccccc2)cc1 (stereo unspecified),–,10.4 µM (active)
CCOC(=O)COc1nc(C)cc(C(F)(F)F)c1C#N,10.9%,–
O=C(O)CC(CC(=O)N1CCOCC1)c1ccccc1 (stereo unspecified),14.1%,–
COc1ccc(NC(=O)Nc2ccc3nsnc3c2)cc1,57.4%,–
COc1ccc(C(=O)NNC(=S)NC(=O)c2ccccc2)cc1,–,6.57 µM (active)
COc1ccc(CCNC(=O)CS(=O)(=O)Cc2nc(-c3ccc(C)cc3)oc2C)cc1OC,4.87%,–
CCOCC(=O)Nc1cc(OC)c(Cl)cc1OC,21.5%,–
Cc1c(C)n(Cc2ccc(Cl)cc2)c2ccc(C(=O)NCCCN3CCOCC3)cc12,-20%,–
C/C(=N\NC(=O)c1cc(-c2ccc(O)cc2)nc2ccccc12)c1cccnc1,–,9.28 µM (active)

Structure (SMILES),"activity change, negative = inhibition",Potency
C=CCN1C2CCCC1CC(NC(=S)Nc1cccc(OC)c1)C2 (stereo unspecified),–,inactive
Brc1ccccc1/C=N/Nc1nc2ccccc2o1,136%,–
COC(=O)c1cc(NC(=O)c2cccnc2)ccc1N1CCOCC1,-4.07%,–
Cc1ccc2nc(SCC(=O)N3CC(C)OC(C)C3)nc(=O)n2c1 (stereo unspecified),6.36%,–
CCOc1ccc(C(=O)Nc2ccc(CN3CCOCC3)cc2)cc1Cl,232%,–
O=C(Nc1cccc(Cl)c1N1CCOCC1)c1ccc2c(c1)OCCO2,47.9% [at 5.75 µM],–
CC(=O)Nc1ccc(NC(=O)COc2ccccc2C(=O)Nc2cccc(Cl)c2Cl)cc1,-7.49%,–
CCN(CC)S(=O)(=O)c1cccc(C(=O)Nc2ccccc2)c1,-28%,–
CN(CC#CCC(c1ccccc1)c1ccccc1)C(C)(C)C,–,4.65 µM (active)
CCCNC(=O)c1cnc(-c2ccccc2)nc1-c1ccccc1,17.4%,–
CS(=O)(=O)N1CCN(C(=O)c2cc3ccccc3oc2=O)CC1,-19.7%,–
CC(C)=C1SC(N2CCN(c3ccc(C)c(Cl)c3)CC2)=NC1=O,0.284%,–
Cc1ccccc1Nc1nc(-c2cccnc2)cs1,-7.11%,–
COC(=O)c1ccc(CNC(=O)C2CCC(=O)N(Cc3cccc(F)c3)C2)cc1 (stereo unspecified),26%,–
CN(C)Cc1c(C(=O)N/N=C/c2ccccc2OCc2ccc(F)cc2)nnn1-c1nonc1N,42.8%,–
COc1cccc(OC)c1C(=O)Nc1c(C(=O)N2CCN(c3ccccn3)CC2)oc2ccccc12,-0.184%,–
CCOc1ccc(NC(=O)CCC(=O)N/N=C/c2ccc([N+](=O)[O-])s2)cc1,–,4.15 µM (active)
Cc1ccc(C(=O)NNc2ncnc3ccccc23)cc1,-13.1%,–
CCC1(C(=O)c2ccccc2)C(c2cccc([N+](=O)[O-])c2)C1(C(=O)OC)C(=O)OC (stereo unspecified),–,13.1 µM (active)
OC(CNC1CCCCC1)c1ccccc1 (stereo unspecified),–,9.28 µM (active)
O=C(N/C(=C/c1ccc(Cl)cc1)C(=O)N1CCCCC1)c1ccco1,-0.335%,–
COCCN1C=C2C(=O)C(C)(OC(=O)C3CCCC3)C(=O)C=C2C=C1c1ccsc1 (stereo unspecified),31%,–
